Reference: PubChem BioAssay (NCATS)
Records with an inconclusive call do not appear. Activity calls are given as the source filed them. Unless noted, calls follow the shape of the dose curve; as a rule, active = well fitted curve in the direction sought with a large enough effect; inconclusive = small, poorly fitted or top-dose-only effect, or another doubt; inactive = no such curve, though single readings can be large; an effect the other way counts as inactive or inconclusive.

Key:
[1] = target: T1, Hexokinase-4 (Homo sapiens) + Glucokinase regulatory protein (Homo sapiens) (UniProt P35557+Q14397); test: qHTS assay for inhibitors of recombinant human GCK-GKRP interaction: Diaphorase-coupled assay (AID 743205)
How it was run: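 A kinetic fluorescence read (Ex 525/Em 590 nm, every minute for 30 minutes) tracked resorufin from a G6PDH-diaphorase coupled GCK reaction. It contained 10 nM GST-GCK, 10 nM FLAG-GKRP, 5 mM glucose, 0.4 mM ATP in Hepes pH 7.6. Normalized to with/without-enzyme DMSO controls.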

[2] = target: T1, Hexokinase-4 (Homo sapiens) + Glucokinase regulatory protein (Homo sapiens); test: qHTS assay for inhibitors of recombinant human GCK-GKRP interaction: ADP-Glo assay (AID 743206);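 also: plate controls were DMSO plus enzyme for no effect and no enzyme for full effect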
How it was run: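 GST-GCK and FLAG-GKRP (15 nM each in the dispensed mix, with 2 uM S6P) react with 0.4 mM ATP and 5 mM glucose (final) in Hepes pH 7.6 for 60 min at room temperature. ADP is measured by ADP-Glo luminescence.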

[3] = qHTS Assay for Identifying Gametocytocidal Compounds (AID 743244);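 also: % is scaled to controls: 0 for no effect and ±100 for the full control effect; actives lower the fluorescent signal which means gametocytes are killed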; settings: P. falciparum 3D7 stage III-V gametocytes, alamarBlue, 72 h; max response: active compounds read low
How it was run: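 In this qHTS viability screen, late-stage 3D7 gametocytes are incubated with compound for 72 h, then with alamarBlue for 24 h; reduced resorufin fluorescence marks killing.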

[4] = qHTS assay for measurement of the activity of small molecule inhibitors on Zika virus induced Caspase-3 activity in human iPSC derived neural progenitor cells (hNPCs) (AID 1224857); also: % of control where 0% means no effect; nearly all actives have a fitted effect of over 65% in size
How it was run: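 In medium with heparin 2 ug/ml and cyclopamine 2 uM, hNPCs (350 cells/well) received compound for one hour and then Zika virus at 2 FFU/cell; caspase activity was measured by Caspase-Glo 3/7 luminescence 6 h post-infection.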

[5] = qHTS assay for measurement of the activity of small molecule inhibitors on Zika virus induced Caspase-3 activity in human astrocytoma cells (AID 1224859);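 also: plate controls were ZIKV-infected untreated cells for no effect and uninfected cells for full effect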
How it was run: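 A cell-based luminescent caspase-3/7 assay used SNB-19 cells infected with ZIKV (2 FFU/cell) for 6 h following 1 h compound pretreatment.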

[6] = Natriuretic polypeptide receptor (hNpr1) antagonism - Pilot counterscreen GloSensor control cell line (AID 1347045; calls by dose curve; also: series mostly up to about 38 µM; % is scaled to controls: 0 for no effect and ±100 for the full control effect)
How it was run: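 HEK293 cGMP GloSensor cells preloaded 2 h with 2% GloSensor reagent, then compound 30 min before baseline luminescence read. Stimulated with 50 uM sodium nitroprusside, 20 min at room temperature, then read again; counterscreen for Npr1 antagonism.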

[7] = target: Atrial natriuretic peptide receptor 1 (Homo sapiens) (UniProt P16066); test: Natriuretic polypeptide receptor (hNpr1) antagonism - Pilot screen (AID 1347049; calls by dose curve;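 also: agonist-evoked cGMP luminescence read 20 min after hNppA addition; series mostly up to about 58 µM; % is scaled to controls: 0 for no effect and ±100 for the full control effect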)
How it was run: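 Readout is cGMP-driven firefly luciferase luminescence in HEK293 cells carrying hNpr1 and a PDE5-domain GloSensor, read before and 20 min after 0.1 nM hNppA stimulation. Cells had 2% substrate reagent for 2 h and test compound for 30 min.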

[8] = target: Atrial natriuretic peptide receptor 2 (Homo sapiens) (UniProt P20594); test: Natriuretic polypeptide receptor (hNpr2) antagonism - Pilot subtype selectivity assay (AID 1347050; calls by dose curve; also: % is scaled to controls: 0 for no effect and ±100 for the full control effect)
How it was run: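 Pilot selectivity screen against hNpr2: HEK293 cGMP-sensor cells are treated with LOPAC1280 compounds, then with hNppC peptide at 1 nM final. The cGMP-driven luminescence change over 20 min at room temperature is the read-out.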

[9] = target: T1, Hexokinase-4 (Homo sapiens) + Glucokinase regulatory protein (Homo sapiens); test: qHTS assay for inhibitors of recombinant human GCK-GKRP interaction: HTRF assay (AID 743207);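 also: 0% = DMSO with GCK present and -100% = DMSO wells lacking GCK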
How it was run: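 After 60 min equilibration at room temperature with anti-FLAG XL665 and anti-GST antibodies, FRET ratio (665/615 nm, excitation 320 nm) was read. Proteins: GST-GCK and FLAG-GKRP, each 5 nM, plus 2 uM S6P, pH 7.1 buffer; GCK-free wells define minimum signal.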

[10] = qHTS assay for cell viability of HEK293 cells (AID 743288); settings: ATP luminescence (CellTiter-Glo), 18 h; max response: active compounds read low; also: % is scaled to controls: 0 for no effect and ±100 for the full control effect; nearly all actives have a fitted effect of over 50% in size
How it was run: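 Total intracellular ATP, measured with a luciferase-coupled reagent, indicates the number of viable HEK293 cells. Exposure to test chemicals lasts 18 h at 37 C in 1,536-well format at 2,000 cells/well.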

[11] = qHTS assay for cell viability of the p53RE-bla HCT-116 cell line (AID 743292); also: % is scaled to controls: 0 for no effect and ±100 for the full control effect; nearly all actives have a fitted effect of over 55% in size
How it was run: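 ATP-based luminescence, 16 h compound exposure at 37 C, p53RE-bla HCT-116 cells at 4,000/well.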

Sequence of Atrial natriuretic peptide receptor 1 (Homo sapiens) (P16066 whole entry, looked up): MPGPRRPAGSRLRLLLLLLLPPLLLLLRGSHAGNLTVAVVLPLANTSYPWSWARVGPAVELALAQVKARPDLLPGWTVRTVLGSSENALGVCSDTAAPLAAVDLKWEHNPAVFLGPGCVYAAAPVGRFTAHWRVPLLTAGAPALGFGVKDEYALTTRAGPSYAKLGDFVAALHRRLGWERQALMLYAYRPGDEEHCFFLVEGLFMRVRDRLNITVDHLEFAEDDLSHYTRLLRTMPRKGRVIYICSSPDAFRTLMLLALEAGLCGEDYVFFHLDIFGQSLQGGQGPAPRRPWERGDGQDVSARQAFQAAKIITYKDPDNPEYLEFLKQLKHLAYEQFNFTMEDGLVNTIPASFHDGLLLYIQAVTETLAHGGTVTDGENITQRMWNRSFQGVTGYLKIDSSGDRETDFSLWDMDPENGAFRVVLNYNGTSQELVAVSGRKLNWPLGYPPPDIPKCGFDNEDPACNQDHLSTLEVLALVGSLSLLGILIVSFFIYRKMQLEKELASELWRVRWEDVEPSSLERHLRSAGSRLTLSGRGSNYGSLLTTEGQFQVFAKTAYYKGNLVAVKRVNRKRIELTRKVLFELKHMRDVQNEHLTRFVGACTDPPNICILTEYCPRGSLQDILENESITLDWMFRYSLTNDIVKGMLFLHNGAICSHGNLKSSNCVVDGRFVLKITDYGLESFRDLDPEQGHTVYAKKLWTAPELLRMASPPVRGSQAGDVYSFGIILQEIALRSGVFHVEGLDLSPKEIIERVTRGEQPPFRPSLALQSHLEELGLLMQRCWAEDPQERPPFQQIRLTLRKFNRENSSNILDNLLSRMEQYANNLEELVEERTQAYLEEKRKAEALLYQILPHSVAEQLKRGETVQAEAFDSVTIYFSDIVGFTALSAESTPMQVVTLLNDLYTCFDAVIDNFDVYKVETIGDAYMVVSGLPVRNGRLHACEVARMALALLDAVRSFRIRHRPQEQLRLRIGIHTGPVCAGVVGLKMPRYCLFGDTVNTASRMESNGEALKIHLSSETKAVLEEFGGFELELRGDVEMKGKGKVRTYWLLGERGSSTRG
Sequence of Atrial natriuretic peptide receptor 2 (Homo sapiens) (P20594 whole entry, looked up): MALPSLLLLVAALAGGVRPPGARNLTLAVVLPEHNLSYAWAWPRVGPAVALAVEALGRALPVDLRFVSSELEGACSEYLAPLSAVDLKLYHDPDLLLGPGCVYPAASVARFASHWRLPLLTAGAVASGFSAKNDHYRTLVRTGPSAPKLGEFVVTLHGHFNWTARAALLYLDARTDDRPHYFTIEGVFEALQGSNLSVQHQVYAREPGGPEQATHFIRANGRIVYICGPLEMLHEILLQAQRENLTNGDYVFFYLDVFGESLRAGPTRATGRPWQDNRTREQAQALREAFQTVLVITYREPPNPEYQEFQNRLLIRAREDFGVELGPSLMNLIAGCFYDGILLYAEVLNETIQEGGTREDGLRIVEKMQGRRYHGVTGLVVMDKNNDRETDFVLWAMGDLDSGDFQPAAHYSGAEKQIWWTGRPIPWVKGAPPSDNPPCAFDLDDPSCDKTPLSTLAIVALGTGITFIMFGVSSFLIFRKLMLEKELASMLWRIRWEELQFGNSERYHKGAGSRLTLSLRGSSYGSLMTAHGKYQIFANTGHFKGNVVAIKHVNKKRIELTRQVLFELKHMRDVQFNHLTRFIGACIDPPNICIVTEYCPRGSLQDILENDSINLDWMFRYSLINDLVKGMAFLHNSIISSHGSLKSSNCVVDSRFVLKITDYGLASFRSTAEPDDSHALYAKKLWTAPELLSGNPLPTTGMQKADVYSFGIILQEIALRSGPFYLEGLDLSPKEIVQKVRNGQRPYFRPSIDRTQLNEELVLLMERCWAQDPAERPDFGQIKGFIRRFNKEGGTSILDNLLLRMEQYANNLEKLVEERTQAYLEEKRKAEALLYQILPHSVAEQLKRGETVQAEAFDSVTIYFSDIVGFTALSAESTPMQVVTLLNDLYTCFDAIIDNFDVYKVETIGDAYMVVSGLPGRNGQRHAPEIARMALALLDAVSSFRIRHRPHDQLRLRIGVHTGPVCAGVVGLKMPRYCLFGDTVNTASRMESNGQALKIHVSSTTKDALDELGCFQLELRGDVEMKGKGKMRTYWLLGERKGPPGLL
T1 sequence (P35557 whole entry, looked up): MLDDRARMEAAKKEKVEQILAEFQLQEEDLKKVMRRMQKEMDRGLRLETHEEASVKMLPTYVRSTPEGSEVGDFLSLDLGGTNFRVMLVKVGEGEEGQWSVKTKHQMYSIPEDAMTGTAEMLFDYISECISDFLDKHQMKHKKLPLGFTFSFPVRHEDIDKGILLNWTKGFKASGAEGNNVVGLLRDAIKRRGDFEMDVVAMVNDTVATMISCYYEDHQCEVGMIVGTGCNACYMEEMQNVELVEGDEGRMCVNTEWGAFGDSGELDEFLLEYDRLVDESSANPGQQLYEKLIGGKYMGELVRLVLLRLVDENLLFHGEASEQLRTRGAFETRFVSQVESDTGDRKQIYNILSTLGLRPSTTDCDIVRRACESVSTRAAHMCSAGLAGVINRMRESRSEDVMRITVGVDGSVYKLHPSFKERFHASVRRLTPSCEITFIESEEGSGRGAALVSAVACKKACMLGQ
T1 sequence (Q14397 whole entry, looked up): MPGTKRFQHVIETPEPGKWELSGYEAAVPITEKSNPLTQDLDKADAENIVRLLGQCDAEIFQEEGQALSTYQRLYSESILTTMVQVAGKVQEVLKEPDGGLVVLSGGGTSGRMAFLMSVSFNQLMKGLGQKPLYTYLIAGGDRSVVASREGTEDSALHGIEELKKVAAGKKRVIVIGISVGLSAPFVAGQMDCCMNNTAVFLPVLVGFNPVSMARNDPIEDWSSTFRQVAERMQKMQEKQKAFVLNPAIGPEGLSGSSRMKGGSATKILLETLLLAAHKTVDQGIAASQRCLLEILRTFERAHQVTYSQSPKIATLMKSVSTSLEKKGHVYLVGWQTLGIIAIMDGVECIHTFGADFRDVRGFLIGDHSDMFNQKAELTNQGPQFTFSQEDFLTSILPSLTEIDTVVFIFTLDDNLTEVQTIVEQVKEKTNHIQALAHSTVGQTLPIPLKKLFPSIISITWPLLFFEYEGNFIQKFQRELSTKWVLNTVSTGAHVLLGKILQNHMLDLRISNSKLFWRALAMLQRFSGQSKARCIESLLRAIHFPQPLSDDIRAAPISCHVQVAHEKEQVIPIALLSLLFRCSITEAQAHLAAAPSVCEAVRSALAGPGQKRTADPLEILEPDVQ

C=CC[C@H](N)C(=O)O
inactive: Potency [1] | Potency [2] | max response [3] 18.7% | Potency [4] | Potency [5] | Potency [6] | Potency [7] | Potency [8]

O=c1cc(-c2ccccc2)[nH]c2nc(Cl)ccc12
inactive: Potency [1] | Potency [2] | max response [3] -6.09% | Potency [4] | Potency [5] | Potency [6] | Potency [7] | Potency [8]

NC1(C(=O)O)CCCCC1
inactive: Potency [1] | Potency [2] | max response [3] 26.2% | Potency [4] | Potency [5] | Potency [6] | Potency [7] | Potency [8]

CSC(=N)N
inactive: Potency [1] | Potency [2] | Potency [9] | max response [3] 32.5% | Potency [4] | Potency [5] | Potency [6] | Potency [7] | Potency [8]

CSc1nc(N)c2ncn([C@@H]3O[C@H](COP(=O)(O)OP(=O)(O)O)C(O)[C@H]3O)c2n1 (stereo partly specified)
inactive: Potency [1] | Potency [2] | max response [3] 18.1% | Potency [4] | Potency [5] | Potency [6] | Potency [7] | Potency [8]

CCOC(=O)C12CC1/C(=N/O)c1ccccc1O2 (stereo unspecified)
inactive: Potency [1] | Potency [2] | max response [3] 0.715% | Potency [4] | Potency [5] | Potency [6] | Potency [7] | Potency [8]

OC[C@H]1NC[C@@H](O)[C@@H]1O
inactive: Potency [1] | Potency [2] | Potency [9] | max response [3] 20.9% | Potency [4] | Potency [5] | Potency [6] | Potency [7] | Potency [8]

CO/N=C(\C(=O)N[C@@H]1C(=O)N2C(C(=O)O)=C(CSc3nc(=O)c(O)nn3C)CSC12)c1csc(N)n1 (stereo partly specified)
inactive: Potency [1] | Potency [2] | max response [3] 32.5% | Potency [4] | Potency [5] | Potency [6] | Potency [7] | Potency [8]

CCCn1c(=O)c2[nH]c(-c3ccc(S(=O)(=O)O)cc3)nc2n(CCC)c1=O
inactive: Potency [1] | Potency [2] | Potency [9] | max response [3] 27.3% | Potency [4] | Potency [5] | Potency [6] | Potency [7] | Potency [8]

CCCn1c(=O)c2c(ncn2C)n(CCC)c1=O
inactive: Potency [1] | Potency [2] | max response [3] 12.3% | Potency [4] | Potency [5] | Potency [6] | Potency [7] | Potency [8]

Cc1nc(N=Nc2cc(S(=O)(=O)O)c3cc([N+](=O)[O-])cc(S(=O)(=O)O)c3c2)c(COP(=O)(O)O)c(C=O)c1O
inactive: Potency [1] | Potency [2] | max response [3] -2.01% | Potency [4] | Potency [5] | Potency [6] | Potency [7] | Potency [8]

CCCc1c(OCCCOc2ccc(OCC(=O)O)cc2)ccc(C(C)=O)c1O
inactive: Potency [1] | Potency [2] | Potency [9] | max response [3] 1.52% | max response [10] -9.62% | Potency [11] | Potency [4] | Potency [5] | Potency [6] | Potency [7] | Potency [8]

N[C@H]1CONC1=O
inactive: Potency [1] | Potency [2] | max response [3] 7.19% | Potency [4] | Potency [5] | Potency [6] | Potency [7] | Potency [8]

CCCCCCCCCCCCCCSCC(=O)O
inactive: Potency [1] | Potency [2] | Potency [9] | max response [3] 30.8% | max response [10] -15% | Potency [11] | Potency [4] | Potency [5] | Potency [6] | Potency [7] | Potency [8]

CC(C)C[C@H](NC(=O)C1OC1C(=O)O)C(=O)NCCCCN=C(N)N (stereo partly specified)
inactive: Potency [1] | Potency [2] | Potency [9] | max response [3] -4.29% | Potency [4] | Potency [5] | Potency [6] | Potency [7] | Potency [8]

O=C(OCCN1CCOCC1)C1(c2ccccc2)CCCCC1
inactive: Potency [1] | Potency [2] | Potency [9] | max response [3] 16.2% | Potency [4] | Potency [5] | Potency [6] | Potency [7] | Potency [8]

C#CCn1c(=O)c2c(ncn2C)n(C)c1=O
inactive: Potency [1] | Potency [2] | max response [3] 7.96% | Potency [4] | Potency [5] | Potency [6] | Potency [7] | Potency [8]

N#CC(C#N)=C(N)/C(C#N)=C/c1ccc(O)cc1
inactive: Potency [1] | Potency [2] | Potency [9] | max response [3] 11.4% | Potency [4] | Potency [5] | Potency [6] | Potency [7] | Potency [8]

O=C(O)c1cc2cc(F)ccc2[nH]1
inactive: Potency [1] | Potency [2] | max response [3] 5.51% | Potency [4] | Potency [5] | Potency [6] | Potency [7] | Potency [8]

CC1C(=O)N(C)C(=O)c2nc[nH]c21 (stereo unspecified)
inactive: Potency [1] | Potency [2] | max response [3] 38.8% | Potency [4] | Potency [5] | Potency [6] | Potency [7] | Potency [8]

CN(C)C(=O)/N=N/C(=O)N(C)C
inactive: Potency [1] | Potency [2] | max response [3] -1.96% | Potency [4] | Potency [5] | Potency [6] | Potency [7] | Potency [8]

Nc1ncnc2c1nc(Sc1ccc(Cl)cc1)n2[C@H]1OC2COP(=O)(O)O[C@@H]2C1O (stereo partly specified)
inactive: Potency [1] | Potency [2] | max response [3] 39.2% | Potency [4] | Potency [5] | Potency [6] | Potency [7] | Potency [8]

CCn1c(=O)[nH]c2cc(Cl)c(Cl)cc21
inactive: Potency [1] | Potency [2] | max response [3] 24.6% | Potency [4] | Potency [5] | Potency [6] | Potency [7] | Potency [8]
